Out of some 5,500 compounds screened, about 2,000 (36%) were called active. Not shown: some 18% with an inconclusive outcome. Rule as the data show it: active = normalized growth mostly below about 0.91 (no sharp cut-off); inconclusive = no clear call, values can overlap the other calls; inactive = mostly above about 0.92. The list shows a part of the results.
Experiment: chemical genetic growth profiling, strain panel (AID 1159580);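 also: tested at 20 µM; growth read once vehicle control cultures reached saturation at 30 °C; 1 = growth at the plate median or of vehicle wells; lower values mean less growth of the strain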
Details: growth OD
[1] = S. cerevisiae deletion strains, locus YAL013W, strain DEP1, stronger effect = lower value
[2] = S. cerevisiae deletion strains, locus YBR229C, strain ROT2, stronger effect = lower value
[3] = S. cerevisiae deletion strains, locus YCL061C, strain MRC1, stronger effect = lower value
[4] = S. cerevisiae deletion strains, locus YDL101C, strain DUN1, stronger effect = lower value
[5] = S. cerevisiae deletion strains, locus YDR150W, strain NUM1, stronger effect = lower value
[6] = S. cerevisiae deletion strains, locus YEL061C, strain CIN8, stronger effect = lower value
[7] = S. cerevisiae deletion strains, locus YGR078C, strain PAC10, stronger effect = lower value
[8] = S. cerevisiae deletion strains, locus YGR229C, strain SMI1, stronger effect = lower value
[9] = S. cerevisiae deletion strains, locus YHR030C, strain SLT2, stronger effect = lower value
[10] = S. cerevisiae deletion strains, locus YHR087W, strain rtc3, stronger effect = lower value
[11] = S. cerevisiae deletion strains, locus YJR043C, strain POL32, stronger effect = lower value
[12] = S. cerevisiae deletion strains, locus YJR075W, strain HOC1, stronger effect = lower value
[13] = S. cerevisiae deletion strains, locus YLR039C, strain RIC1, stronger effect = lower value
[14] = S. cerevisiae deletion strains, locus YLR058C, strain SHM2 (second series), stronger effect = lower value
[15] = S. cerevisiae deletion strains, locus YLR085C, strain ARP6, stronger effect = lower value
[16] = S. cerevisiae deletion strains, locus YLR262C, strain YPT6, stronger effect = lower value
[17] = S. cerevisiae deletion strains, locus YML094W, strain GIM5, stronger effect = lower value
[18] = S. cerevisiae deletion strains, locus YMR219W, strain ESC1, stronger effect = lower value
[19] = S. cerevisiae deletion strains, locus YMR263W, strain SAP30, stronger effect = lower value
[20] = S. cerevisiae deletion strains, locus YMR307W, strain GAS1, stronger effect = lower value
[21] = S. cerevisiae deletion strains, locus YNL153C, strain GIM3, stronger effect = lower value
[22] = S. cerevisiae deletion strains, locus YNL298W, strain CLA4 (second series), stronger effect = lower value
[23] = S. cerevisiae deletion strains, locus YNL322C, strain KRE1, stronger effect = lower value
[24] = S. cerevisiae deletion strains, locus YNR030W, strain Alg12, stronger effect = lower value
[25] = S. cerevisiae deletion strains, locus YPL055C, strain LGE1, stronger effect = lower value
[26] = S. cerevisiae deletion strains, locus YPL241C, strain CIN2, stronger effect = lower value
[27] = S. cerevisiae deletion strains, locus YPR135W, strain CTF4, stronger effect = lower value

Measured: normalized growth

COC(=O)c1ccc(S(=O)(=O)N2CCC(C(N)=O)CC2)n1C
inactive: [1] 0.97 | [2] 1 | [3] 0.99 | [4] 0.97 | S. cerevisiae deletion strains, locus YDL134C, strain PPH21, stronger effect = lower value 1.03 | [5] 0.881 | [6] 1.02 | [7] 0.989 | [8] 1 | [9] 1.05 | [10] 0.993 | [11] 0.983 | [12] 0.988 | S. cerevisiae deletion strains, locus YKL190W, strain CNB1, stronger effect = lower value 1.02 | [13] 1.01 | [14] 0.991 | [15] 1.06 | [16] 1.03 | [17] 0.999 | [18] 0.99 | [19] 0.981 | [20] 1.05 | [21] 1.01 | [22] 1.06 | [23] 1 | [24] 1.04 | [25] 0.852 | [26] 1.02 | [27] 1

CCOC(=O)c1ccc(NC(N)=S)cc1
inactive: [1] 1.01 | [2] 1.01 | [3] 0.994 | [4] 0.994 | [5] 0.941 | [6] 0.998 | [7] 0.993 | [8] 1 | [9] 1.03 | [10] 0.992 | [11] 0.997 | [12] 0.956 | [13] 1.01 | [14] 0.998 | [15] 0.974 | [16] 1.05 | [17] 0.966 | [18] 0.998 | [19] 0.935 | [20] 0.935 | [21] 0.979 | [22] 1 | [23] 1.01 | [24] 1 | [25] 0.949 | [26] 0.986 | [27] 0.968 | S. cerevisiae strains, strain wild type, stronger effect = lower value 1.01

CCOC(=O)c1ccc(NC(=O)CCC(=O)O)cc1
inactive: [1] 0.994 | [2] 0.983 | [4] 0.978 | [5] 0.99 | [6] 0.99 | [7] 0.99 | [9] 1.07 | [10] 0.982 | [11] 1.01 | [12] 1 | [13] 1.06 | [14] 0.987 | [15] 1.02 | [16] 1.05 | [17] 1 | [18] 0.991 | [19] 0.981 | [20] 1.01 | [21] 1.01 | [22] 1.01 | [23] 0.989 | [24] 1.02 | S. cerevisiae deletion strains, locus YOL006C, strain TOP1, stronger effect = lower value 1.04 | [25] 1 | [26] 1.01 | [27] 1.13

CCOC(=O)/C(C#N)=C(\Nc1ccc(C(=O)OCC)cc1)SC
active: [9] 0.815 | S. cerevisiae deletion strains, locus YLR113W, strain HOG1, stronger effect = lower value 0.706 | S. cerevisiae deletion strains, locus YPL256C, strain CLN2, stronger effect = lower value 0.751
inactive: S. cerevisiae deletion strains, locus YAR019C, strain CDC15, stronger effect = lower value 0.982 | S. cerevisiae deletion strains, locus YBL105C, strain PKC1, stronger effect = lower value 0.977 | S. cerevisiae deletion strains, locus YBR135W, strain CKS1, stronger effect = lower value 0.98 | S. cerevisiae deletion strains, locus YBR136W, strain MEC1, stronger effect = lower value 0.974 | S. cerevisiae deletion strains, locus YBR160W, strain CDC28, stronger effect = lower value 0.98 | S. cerevisiae deletion strains, locus YDL017W, strain CDC7, stronger effect = lower value 0.978 | S. cerevisiae deletion strains, locus YDL028C, strain MPS1, stronger effect = lower value 0.984 | [4] 0.977 | S. cerevisiae deletion strains, locus YDL108W, strain KIN28, stronger effect = lower value 0.972 | S. cerevisiae deletion strains, locus YDL132W, strain cdc53, stronger effect = lower value 0.981 | S. cerevisiae deletion strains, locus YDL214C, strain PRR2, stronger effect = lower value 0.929 | S. cerevisiae deletion strains, locus YDR052C, strain DBF4, stronger effect = lower value 0.983 | S. cerevisiae deletion strains, locus YDR054C, strain cdc34, stronger effect = lower value 0.984 | S. cerevisiae deletion strains, locus YDR226W, strain ADK1, stronger effect = lower value 0.979 | S. cerevisiae deletion strains, locus YDR477W, strain SNF1, stronger effect = lower value 0.954 | S. cerevisiae deletion strains, locus YER123W, strain YCK3, stronger effect = lower value 0.91 | S. cerevisiae deletion strains, locus YER133W, strain GLC7, stronger effect = lower value 0.945 | S. cerevisiae deletion strains, locus YFL009W, strain cdc4, stronger effect = lower value 0.978 | S. cerevisiae deletion strains, locus YFL029C, strain CAK1, stronger effect = lower value 0.982 | S. cerevisiae deletion strains, locus YFR003C, strain YPI1, stronger effect = lower value 0.977 | S. cerevisiae deletion strains, locus YFR019W, strain FAB1, stronger effect = lower value 0.968 | S. cerevisiae deletion strains, locus YFR028C, strain CDC14, stronger effect = lower value 0.979 | S. cerevisiae deletion strains, locus YGR040W, strain KSS1, stronger effect = lower value 0.946 | S. cerevisiae deletion strains, locus YGR052W, strain FMP48, stronger effect = lower value 0.959 | S. cerevisiae deletion strains, locus YGR092W, strain DBF2, stronger effect = lower value 0.947 | S. cerevisiae deletion strains, locus YHR079C, strain IRE1, stronger effect = lower value 0.841 | S. cerevisiae deletion strains, locus YHR082C, strain KSP1, stronger effect = lower value 0.998 | S. cerevisiae deletion strains, locus YHR205W, strain SCH9, stronger effect = lower value 0.872 | S. cerevisiae deletion strains, locus YIL147C, strain SLN1, stronger effect = lower value 0.98 | S. cerevisiae deletion strains, locus YJL095W, strain BCK1, stronger effect = lower value 0.934 | S. cerevisiae deletion strains, locus YJL128C, strain PBS2, stronger effect = lower value 0.913 | S. cerevisiae deletion strains, locus YJL157C, strain FAR1, stronger effect = lower value 0.945 | S. cerevisiae deletion strains, locus YJR016C, strain ILV3, stronger effect = lower value 0.99 | S. cerevisiae deletion strains, locus YJR066W, strain TOR1 (second series), stronger effect = lower value 0.941 | S. cerevisiae deletion strains, locus YJR066W, strain TOR1, stronger effect = lower value 0.985 | S. cerevisiae deletion strains, locus YKL048C, strain ELM1, stronger effect = lower value 0.921 | S. cerevisiae deletion strains, locus YKL067W, strain YNK1, stronger effect = lower value 0.928 | S. cerevisiae deletion strains, locus YKL101W, strain HSL1, stronger effect = lower value 0.908 | S. cerevisiae deletion strains, locus YKL193C, strain SDS22, stronger effect = lower value 0.984 | S. cerevisiae deletion strains, locus YKL203C, strain TOR2, stronger effect = lower value 0.977 | S. cerevisiae deletion strains, locus YLR133W, strain CKI1, stronger effect = lower value 0.953 | S. cerevisiae deletion strains, locus YLR403W, strain SFP1, stronger effect = lower value 0.954 | S. cerevisiae deletion strains, locus YML070W, strain DAK1, stronger effect = lower value 0.909 | S. cerevisiae deletion strains, locus YMR001C, strain CDC5, stronger effect = lower value 0.981 | S. cerevisiae deletion strains, locus YMR205C, strain PFK2 (second series), stronger effect = lower value 0.949 | S. cerevisiae deletion strains, locus YMR277W, strain FCP1, stronger effect = lower value 0.983 | S. cerevisiae deletion strains, locus YNL006W, strain LST8, stronger effect = lower value 0.98 | S. cerevisiae deletion strains, locus YNL020C, strain ARK1, stronger effect = lower value 0.944 | S. cerevisiae deletion strains, locus YNL161W, strain CBK1, stronger effect = lower value 0.978 | S. cerevisiae deletion strains, locus YNL183C, strain NPR1, stronger effect = lower value 0.948 | S. cerevisiae deletion strains, locus YNL207W, strain RIO2, stronger effect = lower value 0.975 | S. cerevisiae deletion strains, locus YNL222W, strain SSU72, stronger effect = lower value 0.982 | S. cerevisiae deletion strains, locus YNL307C, strain MCK1 (second series), stronger effect = lower value 0.931 | S. cerevisiae deletion strains, locus YOL078W, strain AVO1, stronger effect = lower value 0.994 | S. cerevisiae deletion strains, locus YOL136C, strain PFK27, stronger effect = lower value 0.912 | S. cerevisiae deletion strains, locus YOR061W, strain CKA2, stronger effect = lower value 0.949 | S. cerevisiae deletion strains, locus YOR119C, strain RIO1, stronger effect = lower value 1.02 | S. cerevisiae deletion strains, locus YOR231W, strain MKK1, stronger effect = lower value 0.864 | S. cerevisiae deletion strains, locus YOR329C, strain SCD5, stronger effect = lower value 0.98 | S. cerevisiae deletion strains, locus YPL031C, strain PHO85, stronger effect = lower value 0.957 | S. cerevisiae deletion strains, locus YPL153C, strain RAD53, stronger effect = lower value 0.954 | S. cerevisiae deletion strains, locus YPL204W, strain HRR25, stronger effect = lower value 0.948 | S. cerevisiae deletion strains, locus YPL209C, strain IPL1, stronger effect = lower value 0.982 | S. cerevisiae deletion strains, locus YPR025C, strain CCL1, stronger effect = lower value 0.979 | S. cerevisiae deletion strains, locus YPR106W, strain ISR1, stronger effect = lower value 0.978 | S. cerevisiae deletion strains, locus YPR111W, strain DBF20, stronger effect = lower value 0.947 | S. cerevisiae deletion strains, strain NNK1, stronger effect = lower value 0.959 | S. cerevisiae deletion strains, strain TSCII, stronger effect = lower value 0.984
